# Measured values taken from PubChem BioAssay (Tox21).
# Where “and” joins values, the source holds several entries; their conditions need not be identical. Equal entries are not always repeated. Records with an inconclusive call do not appear. Some compounds were tested as several samples or in several runs, with calls that do not always agree. Calls of active or inactive are those of the source. The call rests on the fitted dose curve; in most records, active means well fitted cell-killing curve with a large enough effect in the repeat runs; inconclusive means weak or mixed curves, or effect the other way; inactive means no such curve, though single readings can be large or run the other way.
# Experiment: qHTS assay for identifying genotoxic compounds that show differential cytotoxicity against isogenic chicken DT40 cell lines with known DNA damage response pathways - wild type cell line (AID 743012); further: nearly all actives have a fitted effect of over 60% in size
# Conditions: DT40 wild type chicken cells viability, CellTiter-Glo, 40 h; series mostly up to 68.4 µM; activity change, negative = cytotoxicity: at the top concentration
# Source text: U.S. Tox21 Program National Center for Advancing Translational Sciences [NCATS] NIH Chemical Genomics Center [NCGC] U.S. Environmental Protection Agency [EPA] National Institutes of Environmental Health Sciences [NIEHS] National Toxicology Program [NTP] U.S. Food and Drug Administration [FDA] Tox21 Assay Overview: DNA repair pathways play a critical role in cellular homeostasis by repairing DNA damage induced by endogenous processes and xenobiotics. Isogenic chicken DT40 cell lines deficient in different DNA repair pathways can be used to identify genotoxic compounds and aid in characterizing the nature of the DNA damage induced. Two DNA repair-deficient cell lines with disrupted genes, Rad54/Ku70 or Rev3, were used to screen the Tox21 10K compound library. Possible genotoxicity was based on the presence of a significant increase in cytotoxicity in one or more of the DNA repair-deficient cell lines compared to that observed in the parental DNA repair-proficient cell line. CellTiter Glo viability assay (Promega, Madison, WI) was used to measure cell viability in these cells after compound treatment. This assay includes the data from the wild type cell line.
# Tox21 Assay Protocol Summary: 300 DT40 wild type cells in 5 uL/well were dispensed into white, solid-bottom 1536-well plates using a Multidrop Combi (ThermoFisher Scientific, Waltham, MA) dispenser. After the assay plates were incubated at 37 C/5% CO2 for approximately 0.5 hour, 23 nL of compounds dissolved in DMSO, positive controls or DMSO only was transferred into the assay plate by a pintool work station (Kalypsys, San Diego, CA). The assay plates were incubated at 37 C/5% CO2 for 40 hours. After 5 uL per well of CellTiter-Glo reagent was added into each well of the assay plates, the plates were incubated for 30 min at room temperature and the luminescence intensity of the plates was measured using a ViewLux (PerkinElmer, Shelton, CT) plate reader.
# On the % scale 0 is the no-effect control and ±100 the full control effect; potency means the concentration at half of the fitted maximal effect.
SMILES,Potency,"activity change, negative = cytotoxicity"
O=C=Nc1ccc(Cl)cc1,27.3 µM (active),
COc1cc(CC(C)N)cc2c1OCO2 (stereo not given),,-18.7% [at 95 µM] (inactive)
Cc1ccc(-c2c(Cl)nc(C#N)n2S(=O)(=O)N(C)C)cc1,61.1 µM (active),
C=CC(C)=O,,11.3% (inactive)
CCCC(=O)Cl,,-12.8% (inactive)
CC(=O)C(C)(C)C,45 µM (active),
CO[C@@H]1[C@H](OC(=O)NC(=O)CCl)CC[C@]2(CO2)[C@H]1[C@@]1(C)O[C@@H]1CC=C(C)C,0.0006 µM (active),
CC(C)N(CCC(C(N)=O)(c1ccccc1)c1ccccn1)C(C)C (stereo not given),,0.0045% (inactive)
Cn1sc(Cl)cc1=O,inactive and 19.3 µM (active),
O=C(Nc1ccccc1)Nc1ccnc(Cl)c1,17.2 µM (active),
COC(=O)c1cncn1C(C)c1ccccc1 (stereo not given),,-23% (inactive)
Nc1nc(=S)[nH][nH]1,,-23.2% (inactive)
O=C(O)CC(Cl)C(=O)O (stereo not given),,2.75% [at 95 µM] (inactive)
O=Cc1ccc(Cl)cc1Cl,,4.37% [at 95 µM] (inactive)
C=COC(C)=O,,14.8% [at 95 µM] (inactive)
C=CC[C@]1(O)CC[C@H]2[C@@H]3CCC4=CC(=O)CCC4=C3C=C[C@@]21C,9.44 µM (active),
OC(c1ccc(Cl)cc1)(c1ccc(Cl)cc1)c1cccnc1,9.69 µM (active),
CCCCCCCCCCOC(=O)c1ccccc1C(=O)OCCCCCCCCCC,,-0.489% (inactive)
c1ccoc1,,-17.8% (inactive)
COC(=O)C(Br)CBr (stereo not given),,13.8% (inactive)

SMILES,Potency,"activity change, negative = cytotoxicity"
Nc1ccc(N=Nc2ccc(-c3ccc(N=Nc4c(S(=O)(=O)O)cc5cc(S(=O)(=O)O)c(N=Nc6ccccc6)c(O)c5c4N)cc3)cc2)c(N)c1,,4.82% (inactive)
C=CCN1CC[C@]23c4c5ccc(O)c4O[C@H]2C(=O)CC[C@@]3(O)[C@H]1C5,inactive,
O=S(=O)(Cl)c1ccccc1,,12% [at 95 µM] (inactive)
O=C(NC(=O)c1c(F)cccc1F)Nc1ccc(OC(F)(F)C(F)OC(F)(F)F)c(Cl)c1 (stereo not given),6.68 µM (active),
CC(C)=CCOc1c2occc2cc2ccc(=O)oc12,26.6 µM (active),
NCC(CC(=O)O)c1ccc(Cl)cc1 (stereo not given),,8.35% (inactive)
O=C1NCN(c2ccccc2)C12CCN(CCCOc1ccc(F)cc1)CC2,10.6 µM (active),
C/C=C/C=O,,-9.44% (inactive)
CC(C)(OO)c1ccccc1,30.6 µM (active),
COc1c(C(C)(C)C)cc([N+](=O)[O-])c(C)c1[N+](=O)[O-],,6.06% (inactive)
C[C@H]1CNCCc2ccc(Cl)cc21,26.6 µM (active),
COC(=O)C(Cl)C(=O)OC,,11.3% (inactive)
CC1(C)[C@H](C=C(Cl)Cl)[C@@H]1C(=O)O[C@@H](C#N)c1cccc(Oc2ccccc2)c1,,24% (inactive)
O=[N+]([O-])c1cc(C(F)(F)F)cc([N+](=O)[O-])c1Cl,,-0.93% [at 95 µM] (inactive)
O=[Se]=O,0.541 µM (active),
CC(C)(C)c1cc([N+](=O)[O-])cc([N+](=O)[O-])c1O,19.3 µM (active),
C=CCC1([C@H](C)CCC)C(=O)NC(=O)NC1=O,,-12.7% (inactive)
CC1C(=O)C[C@]2(C(C)C)C[C@H]12 (stereo not given in full),,10.4% (inactive)
Cc1ccccc1CCl,,21.2% (inactive)
ClC=C(Cl)Cl,inactive,
